In all, about 48,000 compounds went through this assay and about 13,000 (27%) showed an effect of 50% or more. This is one part of the list.
Test system: Wolbachia pipientis
Experiment: Anti-Wolbachia Cell-Based Screen
Type: functional
Parameters: scale not given: in the data most compounds retested in dose-response had high values
Details: 5 µM

Row | Compound | Percent Effect [%]
1 | CCN(CC)S(=O)(=O)N(C)Cc1ccc2c(c1)OCCO2 | 104.5
2 | CCN(CC)c1ncc(Cl)c(C(=O)NC2CCC(O)CC2)n1 (stereo not given) | -11
3 | Cc1ccc(CNC(C)(C)c2noc(C(C)(C)C)n2)o1 | 107.5
4 | CC(C)NC(=O)c1nc2c(s1)CCCN2Cc1ccccc1 | -9.51
5 | O=C(c1cccc2[nH]ccc12)N1CCC2(CCOC2)C1 (stereo not given) | -0.4242
6 | Cc1ccoc1C(=O)N1CC(C(=O)NCC2CC2)C2(CCOCC2)C1 (stereo not given) | -3.998
7 | COCC(=O)N1CCC(=O)N(C2CCCC2)Cc2cc(F)ccc21 | 102.4
8 | O=C(O)C(F)(F)F.c1cnc(N2CC3(CCN(C4CCOCC4)CC3)c3ccccc32)nc1 | 5.791
9 | COCCN1CCC2(CC1)CN(Cc1cccc(C)n1)C(=O)CO2 | 94.2
10 | O=C1NCCN(Cc2ccoc2)C1CC(=O)N1CCc2sccc2C1 (stereo not given) | -12.03
11 | COc1ccc(NC(=O)CCSc2ccc3nncn3n2)c(OC)c1 | 100.6
12 | CCN(Cc1cccc(NC(=O)COC)c1)C(C)=O | -0.3601
13 | O=S(=O)(NCCN1CC=CC1)c1ccc(Cl)cc1 | -10.33
14 | CCOCC1c2c(cnn2C)CCN1C(=O)c1ccncn1.O=C(O)C(F)(F)F (stereo not given) | -13.88
15 | N#Cc1ncn(CCS(=O)(=O)c2ccc(Br)cc2)n1 | 14.03
16 | CC(C)c1noc(C(C)N2CCC(c3nc4ccccc4o3)CC2)n1 (stereo not given) | 1.795
17 | COc1ccncc1NCc1cscn1 | 0.2861
18 | Cc1cc(C)c(CNC(=O)N2CCN(c3ncccn3)CC2)c(=O)[nH]1 | -5.06
19 | Cc1ncc(CN(C)C(=O)Nc2cccc(N3CCNC3=O)c2)s1 | -6.99
20 | COc1cc(NC(=O)NC2CCOCC2)ccc1N1CCOC1=O | -14.6
21 | CC(C)N(C)[C@@H]1CCN(Cc2nccs2)[C@H]1Cc1ccncc1.O=C(O)C(F)(F)F.O=C(O)C(F)(F)F.O=C(O)C(F)(F)F | -17.48
22 | CN(C)CCCn1ccnc1C1CCN(c2cccc(C(=O)O)n2)CC1 | -0.5716
23 | Cc1cc(C(=O)NC2CCc3c(ccc(=O)n3CC3CC3)C2)no1 (stereo not given) | 117.2
24 | Cc1ccnc(NC(=O)c2c(C)oc(C)c2C)c1 | 13.28
25 | CCn1cc(CN(C)S(=O)(=O)c2cnn(CC)c2C)c(C)n1 | -1.191
26 | O=C(c1sccc1Br)N1CCOCC1 | 7.49
27 | COc1c(NC(=O)C(C)CCOc2ccccc2)c(C)nn1C (stereo not given) | -7.796

Row | Compound | Percent Effect [%]
28 | CS(=O)(=O)N1CC2(CCCN2Cc2ccc(Cl)cc2)Cc2ccccc21 (stereo not given) | 113.6
29 | CS(=O)(=O)N1CC2(CCCN(CC3CC3)C2)Cc2ccccc21 (stereo not given) | 118.5
30 | NC(=O)C1CCN(C(=O)c2cccc(OCc3cscn3)c2)CC1 | -9.747
31 | O=C(CCN1CCc2[nH]nc(C(F)(F)F)c2C1)Nc1ccccc1 | -5.362
32 | Cn1nc(Cn2ccnc2)c2c1CN(Cc1ccoc1)C2.O=C(O)C(F)(F)F.O=C(O)C(F)(F)F | -6.284
33 | CC(C)C(=O)NCc1cccc(N2CCCCC2=O)c1 | -5.894
34 | CCc1nc(C)c(C2CC(=O)Nc3c2c(C(C)(C)C)nn3C)[nH]1 (stereo not given) | -1.206
35 | O=C(Cc1ccc(F)cc1)N1CCCCC1c1ccn2ccnc2n1 (stereo not given) | -3.373
36 | O=C1OC2(CCN(CC3CCCO3)CC2)CN1CCc1ccccc1 (stereo not given) | 4.853
37 | Cc1ccc(NC(=O)NCCCc2n[nH]c(N)c2C#N)cc1 | 1.349
38 | Cc1cc(N2CCOCC2)ccc1NC(C)c1nc(C(C)(C)C)no1 (stereo not given) | 111.3
39 | Cc1ccc(OCC(C)NS(C)(=O)=O)cc1C (stereo not given) | 1.577
40 | CCS(=O)(=O)N1CCCc2ccc(NC(=O)Cc3ccc(F)cc3)cc21 | -6.577
41 | Cc1ncsc1CN1CC2(CCCC2)CC1=O | -13.29
42 | N#Cc1ccsc1NC(=O)CCN1CCn2c(nnc2C2CC2)C1 | 113.3
43 | CN(C1CCCC1)C(C)(C)C(=O)NCCS(C)(=O)=O | 3.461
44 | Cc1ncccc1Oc1nccnc1C1CCN(C(C)C)CC1 | -4.012
45 | O=C(NCCc1nncn1C1CC1)C1SCCc2ccccc21 (stereo not given) | -2.915
46 | CC(=O)N1CCCC(c2ccc(CO)c(-c3c(C)noc3C)n2)C1 (stereo not given) | 98.56
47 | Cc1nc[nH]c1CN1CCC(C2CCN(CCc3ccccc3)C2)CC1 (stereo not given) | -8.62
48 | COc1cc(C)c(NC(=O)CCn2cccc2)cc1OC | 27.33
49 | Cc1cccc(CCC(=O)Nc2cccnc2N2CCC(O)CC2)c1 | -21.77
50 | CC(C)N1CCCC(CCCc2ccccn2)(C(=O)O)C1 (stereo not given) | -10.26
51 | CCC(CC)n1nc(C)cc1NC(=O)C1CCOC1 (stereo not given) | 10.26
52 | CCOC(=O)CCC(=O)N1CCC(CSCc2ccco2)CC1 | -5.481
53 | CC(NC(=O)N1CCN(c2cccs2)CC1)c1ccc(C#N)cc1 (stereo not given) | -13.59
54 | CCOc1cccc(NS(=O)(=O)c2cc(C(=O)O)cs2)c1 | 19.91

Row | Compound | Percent Effect [%]
55 | COc1cccc(CCC2CCCN(C(=O)c3ccccn3)C2)c1 (stereo not given) | -14.56
56 | Cc1cncc(C(=O)N2CCCC(C(=O)CCc3ccccc3)C2)c1 (stereo not given) | -18.81
57 | O=C(NCCn1cnc(C2CCCC2)cc1=O)NCc1cccs1 | 5.486
58 | Cc1noc(CN(C)c2ccccc2)n1 | 0.05791
59 | COc1ccccc1OCC(=O)Nc1ncccc1Cl | -0.249
60 | CSCCc1c(-c2ccccc2)ncn1CCNc1cccnc1 | -1.445
61 | O=C(CCC1CCCO1)NCc1ccnc(-n2cccn2)c1 (stereo not given) | -9.533
62 | Cc1cccc(N(C)S(=O)(=O)c2cc(C(=O)O)cs2)c1 | 112.1
63 | Cc1cc(C(=O)N2CCNC(c3ccccc3)C2)c2ccc(F)cc2n1 (stereo not given) | 81.03
64 | COCC(=O)NCc1cc2n(n1)CCCN(CCCC1CCCC1)C2 | 3.539
65 | O=C(NCc1ccnc(-n2cccn2)c1)C1CC(=O)N(CC2CC2)C1 (stereo not given) | 153.4
66 | O=C(c1cc(COc2ccc3c(c2)OCO3)[nH]n1)N1CC=CC1CO (stereo not given) | -1.873
67 | CCN1CC[C@@]2(C(=O)N3CCOCC3)CCN(C(=O)CC(C)C)CC[C@@H]12.O=C(O)C(F)(F)F | -11.51
68 | O=C(COCC1CCCO1)N(Cc1cccnc1)c1ccc(F)cc1 (stereo not given) | 100.3
69 | N#Cc1cccc(S(=O)(=O)NC(=O)CCOCC(F)(F)F)c1 | 2.733
70 | CN(C(=O)Nc1ccccn1)C1CCCN(c2ccccc2)C1=O (stereo not given) | -3.011
71 | CC(Cn1cccn1)NC(=O)C1=Cc2ccccc2OC1 (stereo not given) | 2.492
72 | CC(=O)N1CCN(C(=O)c2cnc(OC(C)C)c(Cl)c2)CC1 | -40.95
73 | O=C(Cc1ccccc1)N1CCC2(CC1)CN(c1ncccn1)CCO2 | -17.85
74 | O[C@@H]1CN(Cc2cccnc2)C[C@H]1Oc1ccccc1 | 103.4
75 | O=C(Nc1ccc(F)cc1)N1C[C@H]2C[C@H](C(=O)N3CCCC3)[C@@H](C1)O2 | 125.2
76 | CC(C)C(C)N(C)C(=O)COc1ccccc1C#N (stereo not given) | 106.3
77 | Cc1nccn1-c1ccc(=O)n(CCNC(=O)c2ccccn2)n1 | 116.7
78 | Cc1occc1CNC(=O)N(CCCO)C1CCc2ccccc21 (stereo not given) | -0.08809
79 | COc1ccc(CNc2ncc(-c3cc(C)no3)c(C(C)C)n2)cc1 | 97.64
80 | CC(C)[C@@H]1CN(C(=O)CN(C)Cc2ccccc2)C[C@H]1C(=O)O | -19.29
81 | N#Cc1ccc(N2CCC3(CCC(=O)N3Cc3ccncc3)CC2)nc1.O=C(O)C(F)(F)F.O=C(O)C(F)(F)F | 101

Row | Compound | Percent Effect [%]
82 | COCCN1CCO[C@@H]2CN(C(=O)c3ccc4[nH]ccc4c3)CC[C@@H]2C1 | -49.46
83 | CN1C[C@@H](C(=O)NC2CCCC2)[C@@]2(COc3ccc(F)cc3C2=O)C1 | 83.49
84 | CCCn1[nH]cc/c1=N\C(=O)CN1CCOC(Cn2cc(C)cn2)C1 (stereo not given) | 12.63
85 | CCOC1CCN(C(=O)c2c(Cl)c3ccccc3n2C)CC1 | 4.018
86 | Cn1cnnc1S(=O)(=O)C1CCN(C(=O)c2cccs2)CC1 | -12.26
87 | O=C(NCc1ccc(-n2cncn2)nc1)N(CC1CCOC1)C1CC1 (stereo not given) | 4.835
88 | CN(C)CCSc1ccc(NC(=O)c2nccn3ccnc23)cc1 | 11.77
89 | CCOCCC(=O)N(C)c1ccc(F)c(Cl)c1 | -4.782
90 | COCCNc1ccc(CNC(=O)Nc2cn[nH]c2)cc1 | -8.085
91 | CC(=O)c1cc(CN2C[C@@H](CN3CCCC3)[C@@H](CO)C2)n(C)c1 | 0.4917
92 | Cc1nc(C2CCCN2C(=O)c2cc3c(s2)CCCC3)no1 (stereo not given) | -3.152
93 | CC(CC#N)N(C)Cc1ccccc1Cl (stereo not given) | 14.98
94 | CN1CC(Oc2ccc(Cl)cc2)=NC(SCC(=O)Nc2ccccc2)=N1 | 25.95
95 | CCn1c(CN(C)C(C)CSC)nc2c(F)cccc21 (stereo not given) | -3.593
96 | Cc1nc(C)c(CC(=O)N2C[C@@H](C(=O)O)[C@H](c3ccncc3)C2)s1 | -15.05
97 | CCN(Cc1noc(C2CCC2)n1)C(=O)c1cnc2ccccc2c1 | 94.43
98 | COCCN(C)S(=O)(=O)c1cc(C)cc(F)c1 | -0.1957
99 | COCCS(=O)(=O)Cc1nnnn1-c1ccccc1 | 8.083
100 | COCC(NC(=O)c1ccc[nH]1)c1cccc(C(F)(F)F)c1 (stereo not given) | -9.811
101 | O=C(NCc1ccc(F)cc1)NCC1(N2CCOCC2)CCSC1 (stereo not given) | -10.73
102 | CC(C)(C)c1ncc(C(=O)NCCn2ccnc2)s1 | -7.496
103 | CC(C)n1ccnc1C1CCN(C(=O)c2ccc(SCCO)cc2)CC1 | -4.655
104 | Cc1cc(C)c(CNC(=O)N2CCCC2c2ccccn2)c(=O)[nH]1 (stereo not given) | 93.91
105 | Cc1nc(NC2CCCCC2)cc(C2CCCNC2)n1.Cl (stereo not given) | 84.03
